Screening results (PubChem)
Most compounds without a hit are left out; they make up all but 1.3% or so of the library.
NFkB transloc pot: enhancers of NFkB p65 translocation in HUVEC – imaging, IL-1B stimulus, high-content imaging, primary screen | hit rate 0.3% among 94,000 | HUVEC IL-1B NFkB p65 nuclear translocation imaging | activation, % at 2 µM | AID 819, 2007;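 active = activation above 40%, about the mean plus 3 SD, also judged a hit on visual image review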;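 also: percent activation is computed from the nuclear over cytoplasmic p65 intensity ratio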
IL1B cytotox: cytotoxicity in IL-1B stimulated HUVEC, primary screen, cytotoxicity control for IL-1B NFkB translocation project, imaging, Hoechst nuclear count, IL-1B stimulus | HUVEC cell count loss | cell count reduction, % at 2 µM | hit rate 0.41% among 94,000 | AID 845, 2007;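 active = cell count reduction more than 3 SD above the screen-wide mean, cut at about 70% in these data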;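 also: normalized per plate to untreated control cells as the no-loss baseline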
NFkB transloc inh: inhibitors of IL-1B driven NFkB p65 nuclear import, primary screen, imaging, HUVEC, IL-1B stimulus, high-content imaging. HUVEC IL-1B NFkB p65 nuclear translocation imaging. inhibition, % at 2 µM. hit rate 0.43% among 94,000. AID 796, 2007;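 active = inhibition above about 30% together with a positive call from visual inspection of the well image, limit read from the data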;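 also: nuclear over cytoplasmic p65 intensity ratio measured by imaging; 0% = IL-1B stimulated DMSO wells and 100% = unstimulated DMSO wells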
INS promoter inh: inhibitors of insulin promoter-driven GFP, primary screen, imaging, TRM-6 cells (human fetal islet line), eGFP reporter, cell count; inhibition, % at 2 µM; hit rate 0.9% among 130,000; reporter expression induced with tamoxifen; AID 1273, 2008;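 active = inhibition above the mean plus 3 SD, with well images judged a real hit on visual review, cut at about 60% in these data, passing the limit was not always enough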
Active calls of the source: *; nt = no result given; ! = not confirmed by another sample.

SMILES	NFkB transloc pot	IL1B cytotox	NFkB transloc inh	INS promoter inh
N=C(N)N1CCc2ccccc2C1	nt	nt	nt	29
Clc1ccc2nc(N3CCCCC3)[nH]c2c1	-10	-34	10	87*
Cc1ccccc1NC(=S)c1nc2ccccc2[nH]1	nt	nt	nt	97*
O=C(O)Cc1sc(Nc2ccc(F)cc2)nc1-c1cccs1	nt	nt	nt	-15
C=CCn1c2ccccc2c2nnc(SCC(=O)NC(C(=O)OC)C(C)C)nc21 (stereo unspecified)	15	89*	-16	-65
Cc1ccccc1-c1nc2ccccc2[nH]1	13	-34	-13	42
Cc1cc(C)nc(N2CCC(C(=O)NCCc3ccc(F)cc3)CC2)n1	3	-37	-3	25
CC1CC1C(=O)OCC(=O)NC(=O)NC12CC3CC(CC(C3)C1)C2 (stereo unspecified)	nt	nt	nt	100*
O=C(NC(Cc1ccc2c(c1)OCO2)C(=O)N1CCCC1C(=O)O)c1ccccc1 (stereo unspecified)	12	-25	-12	87*
Cc1cc(C)nc(SCC(=O)Nc2ccc(S(=O)(=O)Nc3onc(C)c3C)cc2)n1	1	-10	-1	nt
c1ccc(-c2noc(-c3cccnc3)n2)nc1	-6	-5	6	89*
CCc1ccc(-c2cc(N)n(-c3ccccc3)n2)cc1	nt	nt	nt	18
Cc1nc2cc3ccccc3cc2n1C	nt	nt	nt	-7
CN(C)c1ccc(/C=N/NC(=O)Cn2nnc3ccccc32)cc1	nt	nt	nt	-33
Cc1c(NC(=O)c2cccc(F)c2)c(=O)n(-c2ccccc2)n1C	2	77*	-2	-219
O=C(NCCCn1ccnc1)Nc1ccc(Cl)cc1	-11	41	11	77*
CCOC(=O)/C=C/S(=O)(=O)c1ccc(NC(C)=O)cc1	-33	-8	33*	-188
O=C(NNC(=O)c1cccnc1)Nc1cccc(Cl)c1Cl	nt	nt	nt	53
Fc1ccccc1CSc1nc2ccccc2[nH]1	4	-112	-4	74*
COc1cccc(CSc2nc3cc4c(cc3cc2C)OCCO4)c1	nt	nt	nt	-3
O=S(=O)(c1ccc(-n2cnnn2)cc1)N(C1CCCCC1)C1CCCCC1	-3	-1	3	27
CC1=C(C#N)C(/C=N/OCc2ccc(Cl)cc2)CC(=O)N1 (stereo unspecified)	nt	nt	nt	83*
Cc1cccc(/C=N/NC(=O)c2cc3c(s2)-c2ccccc2CC3)c1	-52	-27	52*	-23
Fc1ccc(Nc2ccnc(Nc3ccc(F)cc3)n2)cc1	nt	nt	nt	-12
COc1ccc(N2CCN(c3ccc(N4C(=O)COCC4=O)cc3[N+](=O)[O-])CC2)cc1	nt	nt	nt	-4
SMILES	NFkB transloc pot	IL1B cytotox	NFkB transloc inh	INS promoter inh
CC(C)CSC1=NSC2=NC(=O)/C(=C\c3cccs3)C(=N)N12	nt	nt	nt	-24
COc1ccc(CCNC(=O)CSc2ccccn2)cc1	nt	nt	nt	-24
CCOC(=O)c1cc([N+](=O)[O-])c([N+](=O)[O-])cc1NC(C)=O	nt	nt	nt	-3
Cc1cc(C(F)F)n2nc(C(=O)Nc3ccc(S(=O)(=O)N4CCCCCC4)cc3)nc2n1	8	27	-8	100*
CCCc1cc(C(=O)Nc2sc(C)c(CC)c2C#N)no1	nt	nt	nt	70*
CCOC(=O)c1sc2nc(C)cc(C)c2c1N	nt	nt	nt	77*
O=C(Nc1ccc(F)cc1)N1CCOCC1	-10	11	10	21
O=C(NCNC(=O)c1ccccc1)c1ccccc1	11	81*	-11	27
CC(C)CC(=O)O/N=C1\C(=O)N(Cc2ccc(Cl)cc2)c2ccc([N+](=O)[O-])cc21	47*	92*	-47	nt
Cn1cc(/C=N/n2cnc3scc(-c4ccc(Cl)cc4)c3c2=O)c2ccccc21	-37	57	37*	-194
CCCCCCC(=O)N(O)C1CC(=O)N(c2ccc(Br)cc2)C1=O (stereo unspecified)	48*	12	-48	nt
CCCc1nc2ccccc2c2nc(N)nn12	0	-12	0	87*
COCCNC(=O)C1c2ccccc2C(=O)N(CCOC)C1c1ccc(F)cc1 (stereo unspecified)	4	15	-4	21
O=C(COc1cccc(F)c1)N1c2ccccc2Sc2ccccc21	nt	nt	nt	79*
O=C(NC1CCCC1)C1c2ccccc2C(=O)N1CCCN1CCOCC1 (stereo unspecified)	nt	nt	nt	60*
COc1cc(NC(=S)NCCCN2CCOCC2)cc(OC)c1OC	nt	nt	nt	-18
CC(=O)Nc1c(C(=O)N2CCN(c3ccccn3)CC2)cnn1-c1ccc(C)cc1	nt	nt	nt	7
